Results on 15 compounds are retold here after PubChem BioAssay (NCI).

Among the test systems are DU-145 prostate; K-562 leukemia; MALME-3M melanoma; MDA-MB-231 breast; SF-268 CNS; SF-295 CNS; SF-539 CNS; UACC-257 melanoma; M14 melanoma; RXF 393 renal.
Common to all, as to assay: NCI-60 one-dose screen, 48 h (100 = growth as untreated, 0 = no growth, -100 = all killed)
Common to all, as to conditions: 10 µM

The panel holds about 83,000 compounds, 20% with a hit somewhere; the sample as a whole holds those more often.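 Assay: single dose, 48 h. Readout: percent growth (0 = no net growth; negative = cell death). Active: <10.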 A number with no mark means an inactive call. Active and inactive are the calls of the source.

In the case of `COc1cnc2c(c1)C(=O)c1c-2n(CCCNCCO)c(=O)c2cc(OC)c(OC)cc12`, the growth in the experiment on DU-145 prostate was 15.6%; in the experiment on K-562 leukemia, 26.8%; in the experiment with MALME-3M melanoma it was 49%; with MDA-MB-231 breast, 19.2%; in the experiment on SF-268 CNS, 44%; in the experiment with SF-295 CNS it was 6.94% (active). The growth is -52.7% (active) in the experiment on SF-539 CNS, 68.3% with UACC-257 melanoma and 23.1% in the experiment on M14 melanoma.

As for `COc1cccc2nc(Nc3cccc(NC(=O)c4ccc(CN5CCCN(C)CC5)c(C(F)(F)F)c4)c3)ccc12`, the growth is -83.4% (active) in the experiment on DU-145 prostate; 5.93% (active) with K-562 leukemia; -96.3% (active) in the experiment on MALME-3M melanoma; -99.1% (active) in the experiment with MDA-MB-231 breast; -50.3% (active) in the experiment with SF-268 CNS; -97.7% (active) in the experiment on SF-295 CNS. The values for the growth in the experiment with SF-539 CNS, with UACC-257 melanoma and in the experiment with M14 melanoma were -100% (active), -86% (active) and -90.5% (active), respectively.

On to `Cc1ccc(C(=O)CSc2nnc(-c3c[nH]c4ccccc34)n2-c2ccccc2)cc1`, for which the growth in the experiment with DU-145 prostate is 78.9%; in the experiment with K-562 leukemia, 27.2%; with MALME-3M melanoma, 35.1%; with MDA-MB-231 breast, -2.39% (active); in the experiment with SF-268 CNS, 29.7%; in the experiment with SF-295 CNS, 11.1%. Further, the results for the growth with SF-539 CNS, with UACC-257 melanoma and in the experiment on M14 melanoma were 22.1%, 77.3% and 51.2%, respectively.

On to `CN(C(=O)c1ccc(C(C)(C)C)cc1)c1sc2c(c1C#N)CCC(=O)C2`, for which the growth in the experiment with DU-145 prostate is 80.7%; in the experiment on K-562 leukemia, 11.7%; with MALME-3M melanoma, -6.14% (active); in the experiment on MDA-MB-231 breast, -74.4% (active); in the experiment with SF-268 CNS it was 18.5%; in the experiment on SF-295 CNS, -0.987% (active). Moreover, the growth with SF-539 CNS was -86.1% (active); in the experiment on UACC-257 melanoma, 97%; in the experiment with M14 melanoma, 19.3%.

On to `Cn1cc(/C=N/Nc2cccc(Cl)n2)c2ccccc21`, for which the growth is 72.5% in the experiment with DU-145 prostate; 20.2% with K-562 leukemia; 70.7% with MALME-3M melanoma; 51.6% with MDA-MB-231 breast; 56% in the experiment on SF-268 CNS; 73.5% in the experiment on SF-295 CNS. In addition, the figures for the growth with SF-539 CNS, with UACC-257 melanoma and in the experiment on M14 melanoma were 64.6%, 88.8% and 55.4%, respectively.

Turning to `N#Cc1ccc(-c2nn(-c3ccc(C(=O)O)cc3)cc2CNc2cc(Cl)cc(C(F)(F)F)c2)cc1`, the growth with DU-145 prostate was 26.7%; in the experiment with K-562 leukemia, 19.4%; in the experiment on MALME-3M melanoma, 14.7%; with MDA-MB-231 breast, 27.7%; in the experiment with SF-268 CNS it was 31.9%; in the experiment on SF-295 CNS it was 9.39% (active). For the same compound, the growth with SF-539 CNS is -26.4% (active); in the experiment with UACC-257 melanoma it was 14.9%; with M14 melanoma, 11.3%.

`Nc1nc(Nc2ccccc2)nn1Cc1c(Cl)cccc1Cl`: the growth in the experiment with DU-145 prostate is 48%; in the experiment on K-562 leukemia, 12.8%; with MALME-3M melanoma, 31.4%; in the experiment with MDA-MB-231 breast, 24.1%; with SF-268 CNS it was 50%; in the experiment on SF-295 CNS it was 46.6%. In addition, the growth in the experiment with SF-539 CNS was 37.6%; in the experiment on UACC-257 melanoma, 69.7%; in the experiment on M14 melanoma it was 35.5%.

Take `CN1CCN(c2ccc(C(=O)/C=C/c3cc(C(F)(F)F)ccc3Cl)cc2)CC1`: the growth with DU-145 prostate is -62.5% (active); in the experiment on K-562 leukemia, 2.76% (active); with MALME-3M melanoma, -95.4% (active); in the experiment with MDA-MB-231 breast, -95.1% (active); in the experiment on SF-268 CNS it was 1.69% (active); in the experiment on SF-295 CNS, -89.3% (active). Further, the growth in the experiment on SF-539 CNS is -100% (active); with UACC-257 melanoma it was -79.7% (active); in the experiment with M14 melanoma, -84.9% (active).

Regarding `O=C(Nc1cccc(C(F)(F)F)c1)c1cncc(C#Cc2cnc3ccc(N4CCOCC4)nn23)c1`, the growth in the experiment on DU-145 prostate is 0.548% (active); in the experiment on K-562 leukemia, 9.1% (active); in the experiment with MALME-3M melanoma it was -29.7% (active); in the experiment with MDA-MB-231 breast, -8.01% (active); in the experiment with SF-268 CNS, -31% (active); in the experiment with SF-295 CNS it was -8.57% (active). Also, the growth with SF-539 CNS is -88.1% (active); in the experiment on UACC-257 melanoma, 3.22% (active); in the experiment with M14 melanoma, -49.3% (active).

In the case of `O=[N+]([O-])c1ccc(-c2nc(-c3ccccc3)c(-c3ccccc3)n2-c2ccc(S(=O)(=O)Nc3ncccn3)cc2)cc1`, the growth in the experiment with DU-145 prostate was 64.4%; with K-562 leukemia it was 47.1%; in the experiment on MALME-3M melanoma, 87.2%; with MDA-MB-231 breast, 43.2%; in the experiment with SF-268 CNS it was 31.7%; with SF-295 CNS, 9.39% (active). For the same compound, the growth in the experiment with SF-539 CNS is 53.9%; in the experiment on UACC-257 melanoma, 63.9%; in the experiment with M14 melanoma it was 40.6%.

As to `O=C(Cc1ccc2c(c1)CN(C1CCC(=O)NC1=O)C2=O)NCc1cccc2ccccc12` (stereo unspecified), the growth with DU-145 prostate was -7% (active); with K-562 leukemia it was 8.3% (active); in the experiment with MALME-3M melanoma it was -72.2% (active); with MDA-MB-231 breast, -47.5% (active); with SF-268 CNS, -8.53% (active); in the experiment with SF-295 CNS it was -8.76% (active). Besides, the growth in the experiment with SF-539 CNS was -23.3% (active); with UACC-257 melanoma, 32.5%; in the experiment on M14 melanoma it was -70.8% (active).

For the compound `O=c1c2ccccc2nc(COc2ccccc2)n1/N=C/c1ccc(F)cc1`, the growth in the experiment with DU-145 prostate is 91.4%; in the experiment on K-562 leukemia, 69.8%; with MALME-3M melanoma it was 115%; in the experiment with MDA-MB-231 breast, 88%; in the experiment on SF-268 CNS, 99.7%; in the experiment on SF-295 CNS it was 89.4%. In addition, the growth with SF-539 CNS was 89.6%; in the experiment with UACC-257 melanoma, 99.8%; with M14 melanoma, 98.8%.

Consider `O=C(NO)c1ccc(CNC(=O)[C@H]2Cc3c([nH]c4ccccc34)[C@H](c3ccc(Cl)cc3)N2)cc1`, for which the growth in the experiment on DU-145 prostate was 10.7%; with K-562 leukemia, 9.83% (active); in the experiment on MALME-3M melanoma, 6.92% (active); in the experiment on MDA-MB-231 breast, -11.1% (active); with SF-268 CNS, 22.6%; in the experiment with SF-295 CNS, -17.4% (active). Moreover, the results for the growth in the experiment on SF-539 CNS, in the experiment with UACC-257 melanoma and in the experiment on M14 melanoma were 2.84% (active), 15.1% and 23%, respectively.

Turning to `COc1ccc(N(C)c2cc(C#N)nc3ccccc23)cc1N`, the growth in the experiment with DU-145 prostate is 20.3%; in the experiment on K-562 leukemia, 10.7%; in the experiment on MALME-3M melanoma it was 62.1%; with MDA-MB-231 breast it was 12.2%; in the experiment with RXF 393 renal, 57.2%; with SF-268 CNS, 22%. The growth in the experiment with SF-295 CNS was 15.8%; in the experiment on SF-539 CNS, -23.7% (active); in the experiment with UACC-257 melanoma, 63.3%; with M14 melanoma it was 26.5%.

As for `O=C(CSc1nnc(-c2ccc3nc(-c4ccc(Cl)cc4)[nH]c3c2)o1)Nc1ccc(Br)cc1`, the growth in the experiment with DU-145 prostate was 11.7%; with K-562 leukemia it was 5.15% (active); with MALME-3M melanoma, -81% (active); with MDA-MB-231 breast, -97.3% (active); in the experiment with SF-268 CNS, 0.811% (active); in the experiment with SF-295 CNS, -89.4% (active). Besides, the growth with SF-539 CNS was -95.2% (active); with UACC-257 melanoma it was -12.9% (active); in the experiment with M14 melanoma, -84.4% (active).
